# Measured values taken from PubChem BioAssay.
# Active and inactive are the calls of the source.
# Tested on: XIP peptide (Xip251-270) binding
# Assay: XIP fragment 251-270 binding compounds – biochemical, small-molecule microarray, fluorescence 635/667 nm, 0.1 µg/mL protein, primary screen (AID 1182)
# Settings: fluorescent protein binding, 635 nm, higher = more signal, called active from +8 up or from −8 down
row,SMILES,composite z-score
1,Cc1cc2c(nc1C)CCCCN2CC(O)CN1CCCc2nc(-c3ccc(Br)cc3)ccc21 (centres undefined),-0.0362 (inactive)
2,COC(OC)[C@@H](C)[C@H](OC)[C@@H](C)[C@H](OC)c1ccccc1,-0.17 (inactive)
3,CCCC[C@H]1CN2[C@@H](CC[C@@H](C)[C@@H]2c2ccc(Br)cc2)C(=O)O1,0.977 (inactive)
4,COc1ccc(COC(=O)NN=C2C[C@@H](O)[C@@H](O)[C@@H]3[C@@H]4C(=O)N(Cc5ccccc5)C(=O)[C@@H]4CC[C@@H]23)cc1,-0.662 (inactive)
5,COC(=O)CC=C[C@@H](C)[C@@H](C=NOC(C)CN1CCCCc2nc(C)c(C)cc21)OC (some centres undefined),0.771 (inactive)
6,CC(C)=CCCC(C)=CCON=C1C[C@@H](O)[C@@H](O)[C@@H]2[C@@H]3C(=O)N([C@@H](C)c4ccccc4)C(=O)[C@@H]3CC[C@@H]12,0.0439 (inactive)
7,CCN1C(=O)[C@H]2[C@H]3[C@H](O)[C@H](O)CC(=NOCC[C@@H]4C=C[C@H](OC(C)=O)[C@@H](COC(C)=O)O4)[C@@H]3CC[C@H]2C1=O,0.607 (inactive)
8,CC(=O)OC[C@H]1O[C@@H](ON=C(C)CCN2CCCCc3nc(C)c(C)cc32)[C@H](OC(C)=O)[C@@H](OC(C)=O)[C@@H]1OC(C)=O,-0.0733 (inactive)

# Tested on: XIP peptide (Xip251-270)
# Assay: compounds binding XIP fragment 251-270 – biochemical, small-molecule microarray, fluorescence 635/667 nm, 0.5 µg/mL protein, primary screen (AID 1183)
# Settings: fluorescence 635 nm, higher = more signal
row,SMILES,composite z-score
1,COC(=O)[C@@H]1CC[C@H](C)[C@@H](c2ccc(Br)cc2)N1,-0.381
2,CCc1cc2c(nc1CC)CCN(CCC(C)=NOC(C)CN1CCCCc3nc(C)c(C)cc31)C2 (centres undefined),0.61
3,CCOC(=O)[C@H](Cc1ccccc1)NC(=O)CCC1CC(OC(=O)NCc2ccc3c(c2)OCO3)CC2(CCCC(COC(=O)NCCOc3ccccc3)O2)O1 (some centres undefined),0.565
4,COC(=O)[C@@H]1CC[C@H](C)[C@@H](c2ccc(C)cc2)N1C(=O)c1ccc(C=NOC[C@H]2O[C@H](c3ccccc3)C=C[C@@H]2Oc2ccc(OC)cc2)cc1,0.313
5,COC(=O)CC=C[C@@H](C)[C@@H](C=NOC[C@@H](C)[C@H](OCc1ccccc1)C(C)C)OC,-0.0012
6,CCOC(=O)CCN1C(=O)[C@H]2[C@@H]3C(=CC[C@H]2C1=O)C(=O)[C@H]1O[C@H]1[C@H]3O,-0.465
7,CC(CCN1CCCc2nc(C)c(C)cc21)=NOC[C@@H](C)[C@H](OCc1ccccc1)C(C)C,0.548
8,O=C1[C@H]2CCn3c(=O)n(Cc4cc5c(cc4Cl)OCO5)c(=O)n3[C@H]2[C@H](O)[C@@H]2O[C@H]12,0.639
9,CCC1=NOC(CCC2CC(OC(=O)NCc3cccc4c3OCO4)CC3(CCCC(COC(=O)NCCc4ccc(Cl)cc4)O3)O2)C1 (centres undefined),0.855
10,C=CC[C@@H]1C=C[C@H](ON=CC[C@@H]2C=C[C@H](OC(C)=O)[C@@H](COC(C)=O)O2)[C@@H](CO)O1,0.749
11,CO[C@@H]1COC(=O)[C@H](COCc2ccccc2)NC(=O)CC=C[C@@H](C)[C@H](OC)COC(=O)[C@@H](C)NC(=O)CC=C[C@H]1C,0.261
12,O=C1C[C@@H](O)[C@@H](O)[C@@H]2[C@@H]3C(=O)N(Cc4ccccc4)C(=O)[C@@H]3CC[C@H]12,0.502
13,CC(C)CN1CCc2nc(-c3ccccc3)c3c(c2C1)CO[C@@H](C)C3,0.687
14,COC(=O)[C@@H]1CC[C@H](C)[C@@H](c2ccc(Br)cc2)N1C(=O)C(F)(F)F,-0.635
15,CC(C)[C@@H](OCc1ccccc1)[C@H](C)C=NO[C@H](C)c1cn([C@@H]2COC[C@H]2O)nn1,0.0742
16,CCN1C(=O)[C@H]2[C@H]3[C@H](O)[C@H](O)CC(=NO[C@@H](C)c4cc(-c5c(C)cc(C)cc5C)no4)[C@@H]3CC[C@H]2C1=O,0.811
17,CCOC(=O)NN=C1C[C@@H](O)[C@@H](O)[C@@H]2[C@@H]3C(=O)N(CC)C(=O)[C@@H]3CC[C@H]12,-0.379
18,CON(C)C(=O)c1nnc2c(n1)[nH]c1ccccc12,0.755

row,SMILES,composite z-score
1,CCc1cc2c(nc1CC)CCN(CCC(C)=NOCC[C@@H]1C=C[C@H](OC(C)=O)[C@@H](COC(C)=O)O1)C2,0.45
2,CC(C)CON=C1C[C@@H](O)[C@@H](O)[C@@H]2[C@@H]3C(=O)N(c4ccc(F)cc4F)C(=O)[C@@H]3CC[C@@H]12,0.218
3,COC(=O)CC=C[C@@H](C)[C@@H](C=NOC[C@@H](O)COCc1ccco1)OC,0.338
4,C[C@H]1CC[C@H]2C(=O)O[C@H](CO)CN2[C@@H]1c1ccc(Br)cc1,-0.127
5,COC(=O)[C@H](C)NC(=O)CCC1CC(OC(=O)NCc2ccc3c(c2)OCO3)CC2(CCCC(COC(=O)NCCCN3CCCC3=O)O2)O1 (some centres undefined),0.612
6,CC(C)CON=C1C[C@@H](O)[C@@H](O)[C@@H]2[C@@H]3C(=O)N(C(C)(C)C)C(=O)[C@@H]3CC[C@@H]12,-0.295
7,COC(=O)[C@H](C)NC(=O)CCC1CC(OC(=O)NCCc2ccc(F)cc2)CC2(CCCC(COC(=O)NCc3ccccc3)O2)O1 (some centres undefined),0.607
8,O=C1[C@H]2[C@H]3[C@H](O)[C@H](O)CC(=NO[C@@H]4O[C@H](CO)[C@@H](O)[C@H](O)[C@H]4O)[C@@H]3CC[C@H]2C(=O)N1C[C@@H]1CCCO1,0.385
9,CC(CCC(=O)OC[C@H]1O[C@H](C#Cc2ccccc2)C=C[C@@H]1Oc1ccc(C)cc1)=NO[C@@H](C)c1cc(-c2c(C)cc(C)cc2C)no1,-0.333
10,COC(=O)[C@H](C)NC(=O)CCC1CC(OC(=O)NCc2cccc3ccccc23)CC2(CCCC(COC(=O)NCCOc3ccccc3)O2)O1 (some centres undefined),0.345
11,Cc1cc2c(nc1C)CCCCN2CC(O)CN1CCCc2nc(-c3ccc(Br)cc3)ccc21 (centres undefined),0.0985
12,COC(OC)[C@@H](C)[C@H](OC)[C@@H](C)[C@H](OC)c1ccccc1,-0.0245
13,CCCC[C@H]1CN2[C@@H](CC[C@@H](C)[C@@H]2c2ccc(Br)cc2)C(=O)O1,0.476
14,COc1ccc(COC(=O)NN=C2C[C@@H](O)[C@@H](O)[C@@H]3[C@@H]4C(=O)N(Cc5ccccc5)C(=O)[C@@H]4CC[C@@H]23)cc1,0.0404
15,COC(=O)CC=C[C@@H](C)[C@@H](C=NOC(C)CN1CCCCc2nc(C)c(C)cc21)OC (some centres undefined),0.444
16,CC(C)=CCCC(C)=CCON=C1C[C@@H](O)[C@@H](O)[C@@H]2[C@@H]3C(=O)N([C@@H](C)c4ccccc4)C(=O)[C@@H]3CC[C@@H]12,0.242
17,CCN1C(=O)[C@H]2[C@H]3[C@H](O)[C@H](O)CC(=NOCC[C@@H]4C=C[C@H](OC(C)=O)[C@@H](COC(C)=O)O4)[C@@H]3CC[C@H]2C1=O,0.529
18,CC(=O)OC[C@H]1O[C@@H](ON=C(C)CCN2CCCCc3nc(C)c(C)cc32)[C@H](OC(C)=O)[C@@H](OC(C)=O)[C@@H]1OC(C)=O,0.566
